Rows were chosen to be rich in hits. Some 3.8% of all compounds tested hit in one or more screens of this group.
Bfl-1 A1 inh – inhibitors of the anti-apoptotic protein A1, read as caspase activation | MEF A1-2A-BIM cells, Caspase-Glo 3/7 luminescence, 3 h; percent of clofoctol response, vehicle zero | caspase activation, % (concentration not given with the values) | actives 0.066% (n = 330,000) | AID 2462;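 active = over half of replicate activation scores above 10%, or exactly half above 10 with the replicate mean above 10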
Jurkat NFkB inh – inhibitors of the PMA/ionomycin-induced NF-kB reporter in Jurkat cells. inhibition, % at 4 µM. PMA/ionomycin-induced NF-kB luciferase reporter, luminescence. actives 0.53% (n = 330,000); in the data active = inhibition above about 50%
697 NFkB inh – inhibitors of the PMA/ionomycin-induced NF-kB reporter in 697 B cells. actives 0.33% (n = 330,000). 697 B-cell NF-kB luciferase reporter, 16 h. inhibition, % at 4 µM; in the data active = inhibition above about 35%
Mdm2-MdmX inh – inhibitors of human Mdm2/MdmX interaction. inhibition, % at 8 µM. AID 485346. actives 3% (n = 330,000). SaOS-2 split-luciferase Mdm2/MdmX complementation, luminescence. O15151+Q00987;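 active = inhibition of at least 50% at 8 µM in the primary screen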
NTR1 ag – agonists of human neurotensin receptor NTR1. NTR1-U2OS beta-arrestin-GFP spot imaging, agonist mode. activation, % at 20 µM. actives 0.17% (n = 330,000). AID 493036;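 active = activation at or above 40% of the spot to cytoplasm intensity ratio, with at least 20 cells analyzed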;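 note: 0% = DMSO without peptide and 100% = 100 nM NTR1 peptide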
Beta apoptosis – beta cell apoptosis inhibition | INS-1E cytokine-induced death, ATP luminescence, 48 h; percent of positive-control rescue, neutral wells zero | protection from apoptosis, % (test concentration not listed) | actives 0.8% (n = 300,000) | AID 435005;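 active = Every replicate reaches about 75%, or at least half do and their mean reaches it too, limit read from the data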;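 note: 0% = cytokine-treated negative control wells and 100% = positive control rescue; higher means more ATP so stronger rescue from cytokine killing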
Mdm2 MdmX conf – human Mdm2/MdmX binding inhibition, confirmed; actives 55% (n = 10,000); AID 489028; inhibition, % at 8 µM; shares compounds with Mdm2-MdmX inh; luminescent assay; in the data active = inhibition above about 40%
FLuc counter – counter-screen for Mdm2/MdmX inhibitors: full-length luciferase. shares compounds with Mdm2-MdmX inh. SaOS-2 full-length luciferase counterscreen, luminescence. inhibition, % at 8 µM. actives 77% (n = 6,200). AID 504607;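 active = mean inhibition at 8 µM reaching about 37%, which flags the compound as non-specific, limit read from the data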;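 note: p53-null SaOS-2 cells with luciferase driven by a doxycycline-inducible promoter; compound on cells about two nights before reading with doxycycline added after day one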
* = called active by the depositor.

`CC1=CC(C)(C)Nc2ccc(OC(=O)CN3C(=O)c4cccc5cccc(c45)C3=O)cc21` gave Bfl-1 A1 inh -1 and Beta apoptosis 3.
`CCOc1cc(/C=C2/NC(=O)N(CC(=O)Nc3cccc(C)c3)C2=O)ccc1OC` gave Bfl-1 A1 inh -1, Jurkat NFkB inh 11, 697 NFkB inh 19, Mdm2-MdmX inh 70*, NTR1 ag -1, Beta apoptosis -6, Mdm2 MdmX conf 65* and FLuc counter 32.
`CC(C)N(Cc1nnc(-c2ccc(Cl)cc2)o1)C(=O)c1cc2ccccc2o1` gave Bfl-1 A1 inh 0, Jurkat NFkB inh -3, 697 NFkB inh 2, Mdm2-MdmX inh -14, NTR1 ag 1 and Beta apoptosis -4.
Screening CCn1c(-c2ccccc2)c(C(=O)CCl)c2ccccc21 returned Bfl-1 A1 inh 0, Jurkat NFkB inh 5, 697 NFkB inh -64, Mdm2-MdmX inh 98*, NTR1 ag 4, Beta apoptosis inconclusive and Mdm2 MdmX conf 10.
For Nc1ncnc2c1ncn2CCOc1ccccc1 the results were Bfl-1 A1 inh 1, Jurkat NFkB inh 9, 697 NFkB inh -54, Mdm2-MdmX inh 59*, NTR1 ag -2, Beta apoptosis -2 and Mdm2 MdmX conf 7.
O=C(NC1CC1)c1ccc2c(c1)S(=O)(=O)c1cc(Cl)ccc1C2=O was read as Bfl-1 A1 inh 0, Jurkat NFkB inh 17, 697 NFkB inh 20, Mdm2-MdmX inh 95*, NTR1 ag 20, Beta apoptosis -6, Mdm2 MdmX conf 94* and FLuc counter 38*.
COc1ccc(NS(=O)(=O)c2cc(NC(=O)/C=C/c3cccs3)ccc2N2CCOCC2)cc1 was read as Bfl-1 A1 inh 0, Jurkat NFkB inh 10, 697 NFkB inh 7, Mdm2-MdmX inh 53*, NTR1 ag 1, Beta apoptosis 14 and Mdm2 MdmX conf 30.
`Cc1cc(C)c2nc(SCC(=O)N3CC(=O)Nc4ccccc43)c(C#N)cc2c1` gave Bfl-1 A1 inh 0, Jurkat NFkB inh 49, 697 NFkB inh -128, Mdm2-MdmX inh 69*, NTR1 ag 2, Beta apoptosis 50, Mdm2 MdmX conf 71* and FLuc counter 112*.
CCCCn1c(=O)[nH]c(=O)c2c(C(=O)OCC)cc(-c3ccc(OC(F)F)cc3)nc21 was read as Bfl-1 A1 inh -2, Jurkat NFkB inh -17, 697 NFkB inh 3, Mdm2-MdmX inh 57*, NTR1 ag 1, Beta apoptosis 10 and Mdm2 MdmX conf 32.
For CCN(C[C@H]1N[C@@](C)(C(=O)OC)[C@H]2C(=O)N(C)C(=O)[C@@H]12)S(=O)(=O)c1ccc(F)cc1 the results were Bfl-1 A1 inh 0, Jurkat NFkB inh -12, 697 NFkB inh -10, Mdm2-MdmX inh 4, NTR1 ag -1 and Beta apoptosis 0.
COc1cccc(/C=C2\SC(=S)N(CCCC(=O)Nc3cc(C)on3)C2=O)c1 was read as Bfl-1 A1 inh 1, Jurkat NFkB inh 12, 697 NFkB inh 24, Mdm2-MdmX inh 52*, NTR1 ag 24, Beta apoptosis 4, Mdm2 MdmX conf 58* and FLuc counter 70*.
For COc1cc(C2OC(=O)C3C(c4ccc(OC(C)=O)c(OC)c4)OC(=O)C23)ccc1OC(C)=O (centres undefined) the results were Bfl-1 A1 inh -1, Jurkat NFkB inh 10, 697 NFkB inh 5, Mdm2-MdmX inh 14, NTR1 ag 0 and Beta apoptosis -21.
For O=C(/C=C/c1ccccc1O)c1ccco1 the results were Bfl-1 A1 inh 2, Jurkat NFkB inh -8, 697 NFkB inh 5, Mdm2-MdmX inh 10, NTR1 ag 10 and Beta apoptosis -4.
COC(=O)C1=C(C)Nc2nc3ccccc3n2C1c1cc(OC)c(OC)c(OC)c1 (centres undefined) was read as Bfl-1 A1 inh 1, Jurkat NFkB inh -10, 697 NFkB inh 25, Mdm2-MdmX inh 52*, NTR1 ag 0, Beta apoptosis 0, Mdm2 MdmX conf 46* and FLuc counter 96*.
For O=C(Nc1ccccc1C(=O)Nc1nnc(C(F)(F)F)s1)c1ccccc1Cl the results were Bfl-1 A1 inh -1, Jurkat NFkB inh 1, 697 NFkB inh -3, Mdm2-MdmX inh 95*, NTR1 ag 5, Beta apoptosis 112*, Mdm2 MdmX conf 94* and FLuc counter 22.
CC1(C)Cc2c(ccc3ccccc23)C(c2cc3ccccc3oc2=O)=N1 was read as Bfl-1 A1 inh 2, Jurkat NFkB inh -9, 697 NFkB inh -42, Mdm2-MdmX inh 24, NTR1 ag -1 and Beta apoptosis -6.
Screening COc1cccc(CC(=O)n2nc(N)c3cc4ccc(OC)cc4nc32)c1 returned Bfl-1 A1 inh 0, Jurkat NFkB inh 2, 697 NFkB inh -93, Mdm2-MdmX inh 64*, NTR1 ag 12, Beta apoptosis -10 and Mdm2 MdmX conf -8.
`O=C(NC1CC1)C1CCN(S(=O)(=O)c2ccc(Cl)c([N+](=O)[O-])c2)CC1` gave Bfl-1 A1 inh 0, Jurkat NFkB inh 1, 697 NFkB inh 15, Mdm2-MdmX inh 97*, NTR1 ag 0, Beta apoptosis -2, Mdm2 MdmX conf 75* and FLuc counter 58*.
Cc1cc(C(F)(F)F)n2ncc(-c3ccc(F)cc3)c2n1 was read as Bfl-1 A1 inh 1, Jurkat NFkB inh -8, 697 NFkB inh 17, Mdm2-MdmX inh 8 and NTR1 ag 0.
`CC(C)Nc1nc(NC2CCCC2)nc(N2CCOCC2)n1` gave Jurkat NFkB inh 15, 697 NFkB inh -30, Mdm2-MdmX inh 20 and NTR1 ag 2.
Screening Cc1cc(C(=O)NNC(=O)c2ccccc2[N+](=O)[O-])c(C)o1 returned Bfl-1 A1 inh 0, Jurkat NFkB inh 3, 697 NFkB inh 9, Mdm2-MdmX inh -15, NTR1 ag 2 and Beta apoptosis 3.
